In PubChem BioAssay (NCATS):
Results filed as inconclusive are left out. The source made the active and inactive calls. Calls come from the whole dose curve; as a rule, active = well fitted curve in the direction sought with a large enough effect; inconclusive = small, poorly fitted or top-dose-only effect, or another doubt; inactive = no such curve, though single readings can be large; an effect the other way counts as inactive or inconclusive. Where a SMILES comes first, the peptide text is derived from it.

Experiments:
[1] = qHTS assay for measurement of the activity of small molecule inhibitors on Zika virus induced Caspase-3 activity in human iPSC derived neural progenitor cells (hNPCs) (AID 1224857); note: nearly all actives have a fitted effect of over 65% in size
How it was run: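 hNPCs seeded 350 cells/well, cultured 16–20 h; compounds added 1 h before ZIKV (2 FFU/cell), 37 C 6 h. Caspase-Glo 3/7 luminescence after 30 min RT; % inhibition from induction scaled to uninfected (0%) and infected (100%) wells.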

[2] = qHTS assay for measurement of the activity of small molecule inhibitors on Zika virus induced Caspase-3 activity in human astrocytoma cells (AID 1224859)
How it was run: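 Luminescence read-out (Caspase-Glo 3/7, 30 min RT) of caspase activity in SNB-19 cells infected 6 h with ZIKV, 2 FFU/cell, after 1 h compound pretreatment; % inhibition from induction normalised to uninfected (0%) and infected (100%) wells.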

[3] = NS1 protein of Zika virus - qHTS assay to identify small molecule inhibitors in human HEK 293 cells (AID 1347053); note: series mostly up to about 46 µM; nearly all actives have a fitted effect of over 55% in size
How it was run: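 Readout was TR-FRET using paired anti-NS1 antibodies after 24 h infection of HEK 293 cells with ZIKV MR766 (MOI = 0.5). Compound preceded virus by 1 h; reduced signal reflects lower NS1 expression.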

[4] = qHTS of pediatric cancer cell lines to identify multiple opportunities for drug repurposing: Primary screen for TC32 cells (AID 1347089); note: nearly all actives have a fitted effect of over 60% in size; note: potency is the fitted concentration of half-maximal effect
How it was run: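 Measured quantity: luminescence from CellTiter-Glo, reflecting metabolically active TC32 cells following 48 h of compound. Curves came straight from multi-point titrations, with 8 or 11 points in primary and 11 in confirmatory screening.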

[5] = qHTS of pediatric cancer cell lines to identify multiple opportunities for drug repurposing: Primary screen for DAOY cells (AID 1347090); note: series mostly up to about 46 µM; nearly all actives have a fitted effect of over 55% in size
How it was run: (§1)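 Cell viability, CellTiter-Glo luminescence; 500-1,000 cells/well, 8- or 11-point titration, 48 h compound exposure at 37 degrees C, 5% CO2. Controls: DMSO neutral, bortezomib 2.3 µM final as positive.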

[6] = qHTS of pediatric cancer cell lines to identify multiple opportunities for drug repurposing: Primary screen for A673 cells (AID 1347092); note: nearly all actives have a fitted effect of over 45% in size
How it was run: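 Cells are plated, rested 5 h, dosed by pintool, incubated 48 h, then lysed with CellTiter-Glo and read by luminescence. DMSO is the neutral control; bortezomib at 2.3 uM final is the positive control.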

[7] = qHTS of pediatric cancer cell lines to identify multiple opportunities for drug repurposing: Primary screen for SK-N-MC cells (AID 1347093); note: potency is the fitted concentration of half-maximal effect
How it was run: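 Metabolically active cells were quantified by ATP-dependent luminescence (CellTiter-Glo, 15 min at room temperature) following 48 h treatment. Cells had been plated at 500-1,000 per well and settled for 5 h beforehand.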

[8] = qHTS of pediatric cancer cell lines to identify multiple opportunities for drug repurposing: Primary screen for BT-37 cells (AID 1347094); note: potency is the fitted concentration of half-maximal effect
How it was run: (§2)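 Primary screen of approved and investigational compounds on cells in growth media at 37 degrees C, 5% CO2. MIPE set at 11-point and NPC set at 8-point dilutions; viability scored by ATP-based luminescence at 48 hours.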

[9] = qHTS of pediatric cancer cell lines to identify multiple opportunities for drug repurposing: Primary screen for U-2 OS cells (AID 1347096); note: nearly all actives have a fitted effect of over 50% in size
How it was run: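 Cells (500-1,000/well) rested 5 h, then received compounds for 48 h; metabolically active cells were measured by CellTiter-Glo luminescence. Final concentrations spanned up to 46 µM (MIPE, 11-point) or 0.59 nM-46 µM (NPC, 8-point) in primary screens, 11-point in follow-ups.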

[10] = qHTS of pediatric cancer cell lines to identify multiple opportunities for drug repurposing: Primary screen for Saos-2 cells (AID 1347097); note: nearly all actives have a fitted effect of over 40% in size
How it was run: as §2

[11] = qHTS of pediatric cancer cell lines to identify multiple opportunities for drug repurposing: Primary screen for SJ-GBM2 cells (AID 1347091); note: potency is the fitted concentration of half-maximal effect
How it was run: as §1

[12] = qHTS of pediatric cancer cell lines to identify multiple opportunities for drug repurposing: Primary screen for NB-EBc1 cells (AID 1347095); note: potency is the fitted concentration of half-maximal effect
How it was run: as §2

Measured: Potency

CCc1cc2cc(OC)c(OC)cc2c(Cc2ccccc2)n1
inactive: [1] | [2] | [3] | [4] | [5] | [6] | [7] | [8] | [9] | [10]

CC(C)=CCC/C(C)=C/CC/C(C)=C/C(=O)OCC(=O)[C@@]1(O)CC[C@H]2[C@@H]3CCC4=CC(=O)C=C[C@]4(C)[C@H]3[C@@H](O)C[C@@]21C
inactive: [1] | [2] | [3] | [4] | [6] | [7] | [8] | [9]
active: [11] 13300 nM | [12] 21100 nM

COc1c(C)c2c(c(O)c1C/C=C(\C)CCC(=O)OCCN1CCOCC1)C(=O)OC2
active: [4] 745 nM | [8] 347 nM | [12] 188 nM
inactive: [1] | [2] | [3]

Cc1ccc(C(=O)Oc2ccc(C(O)CNC(C)(C)C)cc2OC(=O)c2ccc(C)cc2)cc1 (stereo not drawn)
active: [7] 1 nM
inactive: [1] | [2] | [3] | [4] | [11] | [8] | [12] | [10]

C/C(=C(/OCCOc1ccc(Cl)cc1)c1ccc(Cl)cc1Cl)n1ccnc1
active: [7] 21100 nM
inactive: [1] | [2] | [3] | [5] | [11] | [8] | [12] | [9] | [10]

Cc1cc(CCCOc2c(C)cc(-c3noc(C(F)(F)F)n3)cc2C)on1
inactive: [1] | [2] | [3] | [5] | [11] | [6] | [7] | [8] | [12] | [9] | [10]

CN1CCCN(C(c2ccccc2)c2ccc(Cl)cc2)CC1 (stereo not drawn)
inactive: [1] | [2] | [3] | [4] | [5] | [12] | [9]

COc1ccccc1N1CCN(CC(O)COc2cc(OC)c(OC)c(OC)c2)CC1 (stereo not drawn)
inactive: [1] | [2] | [3] | [5] | [11] | [6] | [8] | [12] | [9] | [10]

CC(C)(C)CC(=O)OCC(=O)[C@@]1(O)CC[C@H]2[C@@H]3CCC4=CC(=O)C=C[C@]4(C)[C@H]3[C@@H](O)C[C@@]21C
inactive: [1] | [2] | [3] | [5] | [11] | [6] | [7] | [8] | [12] | [9]

CN(C)[C@@H]1C(=O)C(C(N)=O)=C(O)[C@@]2(O)C(=O)C3=C(O)c4c(O)cccc4C[C@H]3C[C@@H]12
inactive: [1] | [2] | [3] | [5] | [11] | [6] | [7] | [12] | [9] | [10]

CC(=O)N[C@@H](CO)C(=O)N[C@@H](CC(=O)O)C(=O)N[C@@H](CCCCN)C(=O)N1CCC[C@H]1C(=O)O (Ac-SDKP-OH)
inactive: [1] | [2] | [3] | [5] | [11] | [6] | [8] | [12] | [9] | [10]
